For 33 molecules, Potency results are on record in PubChem BioAssay (NCATS).

Results filed as inconclusive are left out. A call without a number means that no potency is given here. Unmarked numbers belong to inactive results. Calls of active or inactive are those of the source. The call rests on the fitted dose curve; in most records, active means well fitted inhibition curve with a large enough effect; inconclusive means small, poorly fitted or top-dose-only effect; inactive means no such curve, though single readings can be large or run the other way.

Assay [1] deals with Zika virus NS2B-NS3 protease (unlinked complex). In words: Primary screen GU Rhodamine qHTS for Zika virus inhibitors: Unlinked NS2B-NS3 protease assay (AID 1347159). Further: nearly all actives have a fitted effect of over 60% in size. The procedure, abridged:
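A qHTS format was used, with compound concentrations ranging up to 114 microM. Each compound was preincubated with 25 nM NS2B-NS3 protease, and the substrate was then added at 1.5 microM. Curves were fitted with a 4-parameter Hill model.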
Background: In qHTS, concentration-response curves come from the screen itself.

For assay [2], the system named is Zika virus NS2B-NS3 protease (linked construct). In words: Primary screen NINDS Rhodamine qHTS for Zika virus inhibitors (AID 1347160). Further: nearly all actives have a fitted effect of over 55% in size. The method, boiled down: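 Kinetic fluorescence (Ex 480 nm, Em 540 nm) over 15 min with 1.5 microM Rhodamine110 peptide and 25 nM linked protease.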

On to `CCCn1cc2c(nc(NC(=O)Nc3ccc(OC)cc3)n3nc(-c4ccco4)nc23)n1`, for which the Potency result in assay [1] and in assay [2] was “inactive” each time.
As to `Cc1cc(C(=O)Nc2cc(Nc3ccc4c(/C=C/c5ccccn5)n[nH]c4c3)ccc2F)n(C)n1`, the Potency entry in assay [1] and in assay [2] was “inactive” in each case.
For `COc1cc(/C=C2\CCCN([C@@H](C)c3ccc(F)cc3)C2=O)ccc1-n1cnc(C)c1`, the Potency result in assay [1] and in assay [2] was “inactive” each time.
As for `C=C1CC2OC(=O)C(=C)C2C(OC(=O)/C(C)=C\C)CC2(C)OC1=CC2=O` (stereo unspecified), the Potency entry in assay [1] and in assay [2] was “inactive” each time.
As to `COc1ccccc1-c1ccc(-c2cn(C(=O)N3CCCCC3Cc3ccccc3)nn2)cc1` (stereo unspecified), the Potency entry in assay [1] and in assay [2] was “inactive” in each case.
Take `Nc1cccc(CNC(=O)c2ccc(Oc3ccc(OCc4cccc(F)c4)cc3)nc2)c1`: the Potency entry in assay [1] and in assay [2] was “inactive” in each case.
`Cc1cnc(-c2ccccc2C(C)C)nc1NCc1ccc(-n2ccnn2)cc1`: the Potency entry in assay [1] and in assay [2] was “inactive” in each case.
With `C#CC(=O)N(c1ccc(OC)cc1OC)C(C(=O)NCC(=O)OCC)c1cccs1` (stereo unspecified), the Potency entry in assay [1] and in assay [2] was “inactive” throughout.
`CC(=O)OC1CC(C)(C(=O)O)CC2C3=CC(=O)C4C5(C)CCC(OC6OC(C(=O)O)C(O)C(O)C6OC6OC(C(=O)O)C(O)C(O)C6O)C(C)(C)C5CCC4(C)C3(C)CCC12C` (stereo unspecified): the Potency entry in assay [1] and in assay [2] was “inactive” throughout.
As for `CCn1c(N)c(C(=O)NC)c(=O)c2ccc(C#CC(C)(O)COC)nc21` (stereo unspecified), the Potency entry in assay [1] and in assay [2] was “inactive” each time.
As to `Cn1ncc(Cl)c1-c1cc(C(=O)N[C@H](CN)Cc2ccc(F)c(F)c2)oc1Cl`, the Potency entry in assay [1] and in assay [2] was “inactive” throughout.
Consider `O=C(NCCCN1CCC2(CC1)OCc1ccccc12)[C@H]1CCCN1Cc1ccccc1`, for which the Potency entry in assay [1] and in assay [2] was “inactive” each time.
Turning to `Nc1nc2c(s1)CCN(Cc1ccc(Cl)cc1)CC2`, the Potency entry in assay [1] and in assay [2] was “inactive” throughout.
`C=C1/C(=C/C=C2\CCC[C@]3(C)[C@@H]([C@H](C)CC[C@@H](O)C(C)(C)O)CC[C@@H]23)C[C@@H](O)C[C@@H]1O`: the Potency result in assay [1] and in assay [2] was “inactive” throughout.
In the case of `COC(CCc1ccc(O)cc1)CC(=O)CCc1ccc(O)cc1` (stereo unspecified), the Potency entry in assay [1] and in assay [2] was “inactive” in each case.
In the case of `CC[C@@H](C)[C@@H]1OC2(C=C[C@H]1C)C[C@@H]1C[C@H](C/C=C(\C)[C@H](O[C@H]3C[C@H](OC)[C@H](O[C@H]4C[C@H](OC)[C@H](NC(C)=O)[C@H](C)O4)[C@H](C)O3)[C@H](C)/C=C/C=C3\CO[C@H]4[C@H](O)C(C)=C[C@@H](C(=O)O1)[C@@]34O)O2` (stereo partly specified), the Potency entry in assay [1] and in assay [2] was “inactive” throughout.
For the molecule `C/C=C/C1=CC2=C(CO1)C(=O)C(C)(OC(=O)c1c(C)cc(O)cc1OC)C(O)C2` (stereo unspecified), the Potency entry in assay [1] and in assay [2] was “inactive” each time.
Take `Cc1cccc(CC(=O)N2CCc3c2ccc(-c2cn(C)c4ncnc(N)c24)c3F)n1`: the Potency result in assay [1] and in assay [2] was “inactive” throughout.
With `CNc1nc(NCc2ccc(NS(C)(=O)=O)cc2Cl)cc(-c2ccccn2)n1`, the Potency result in assay [1] and in assay [2] was “inactive” in each case.
Consider `CC(C)(C[C@@](O)(Cc1cc2ccncc2[nH]1)C(F)(F)F)c1cc(F)ccc1O`, for which the Potency result in assay [1] and in assay [2] was “inactive” each time.
`O=C(O)C1=CO[C@@H](O[C@@H]2O[C@H](CO)[C@@H](O)[C@H](O)[C@H]2O)[C@@H]2C(CO)=CC[C@H]12`: the Potency entry in assay [1] and in assay [2] was “inactive” throughout.
With `O=C(CN1C2=NCCN2c2ccccc21)c1ccc(-c2ccccc2)cc1`, the Potency result in assay [1] and in assay [2] was “inactive” in each case.
`Cn1ncc(Cl)c1-c1cc(C(=O)NC(CN)Cc2ccc(F)c(F)c2)oc1Cl` (stereo unspecified): the Potency result in assay [1] and in assay [2] was “inactive” throughout.
On to `C=C1C(=O)OC2C(OC(=O)C=C(C)C)C(C)=C3C(=O)C=C(C)C3C(O)C12` (stereo unspecified), for which the Potency entry in assay [1] and in assay [2] was “inactive” in each case.
Take `CC(C)(C)c1ccc(NC(=O)N2CCN(c3ncccc3Cl)CC2)cc1`: the Potency result in assay [1] and in assay [2] was “inactive” in each case.
As to `C=C1C(=O)O[C@H]2C3=C(C)CCC[C@]3(C)C(=O)C[C@@H]12`, the Potency result in assay [1] and in assay [2] was “inactive” throughout.
As to `Nc1nccc(-c2c(-c3ccc(F)cc3)ncn2C2CCCCC2)n1`, the Potency result in assay [1] and in assay [2] was “inactive” throughout.
As to `N[C@@H]1c2cccnc2[C@H](OC(=O)N2CCC(n3c(=O)[nH]c4ncccc43)CC2)CC[C@H]1c1cccc(F)c1F`, the Potency entry in assay [1] and in assay [2] was “inactive” in each case.
In the case of `O=C(Nc1cnc(Cl)nc1)c1ccc(F)c(F)c1`, the Potency result in assay [1] and in assay [2] was “inactive” each time.
As for `C=C1CC2OC(=O)C(COC)C2C(OC(=O)/C(C)=C\C)CC2(C)OC1=CC2=O` (stereo unspecified), the Potency result in assay [1] and in assay [2] was “inactive” throughout.
Turning to `CN1CCN(c2ccc(Nc3cc(-c4cccc(-n5ccc6cc(C7CC7)cc(F)c6c5=O)c4CO)cn(C)c3=O)nc2)CC1`, the Potency result in assay [1] and in assay [2] was “inactive” throughout.
With `Cc1ccc(S(=O)(=O)NCc2ccc(C(=O)NCCN(Cc3ccccc3)C(C)C)cc2)cc1`, the Potency entry in assay [1] and in assay [2] was “inactive” each time.
On to `CC(=O)N[C@H]1[C@H](O[C@H]2CC[C@@]3(C)C(CC[C@]4(C)C3CC=C3C5CC(C)(C)CC[C@]5(C(=O)O)C(O)C[C@]34C)C2(C)C)O[C@H](CO[C@@H]2O[C@H](C)[C@H](O)[C@H](O)[C@H]2O[C@@H]2OC[C@@H](O)[C@H](O)[C@H]2O)[C@@H](O)[C@@H]1O` (stereo partly specified), for which the Potency result in assay [1] and in assay [2] was “inactive” throughout.
